The list is not random: actives were taken first. Their share in the collection is about 19%.
HT1080-NT tox – qHTS for induction of synthetic lethality in tumor cells producing 2HG: qHTS for the HT-1080-NT fibrosarcoma cell line. Potency, µM (doses to about 46.1 µM), actives largely listed as cytotoxic. HT-1080-NT fibrosarcoma viability, CellTiter-Glo ATP luminescence, 48 h. 1.6% of 360,000 active;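 note: NT is the 2HG producing partner of a matched IDH1 knockdown line; nearly all actives have a fitted effect of over 55% in size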
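A 48-hour cytotoxicity screen used HT-1080-NT cells plated 2 hours before compound delivery. ATP-based CellTiter-Glo luminescence measured viability, normalized to DMSO and no-cell controls.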
IL1B secr inh – qHTS for Inhibitors of Inflammasome Signaling: IL-1-beta AlphaLISA Primary Screen; 4.7% of 360,000 active; THP-1 LPS/ATP IL-1B secretion, AlphaLISA, 16 h; hits give low values; activity change, % at 57.5 µM; in the data active = activity change below about -50%; inconclusive = mostly about -30% to -49%
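THP-1 cells pretreated 1 hr with compounds (up to 57.5 uM final), then stimulated with LPS (250 ng/mL final) plus ATP (1.25 mM final); secreted IL-1B measured by AlphaLISA after 16 hr, decreased signal indicating inhibition.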
TDP1 cell noCPT – qHTS for Inhibitors of human tyrosyl-DNA phosphodiesterase 1 (TDP1): qHTS in cells in absence of CPT; DT40 Tdp1-/- hTDP1 cells, no CPT, ATP luminescence, 48 h; Potency, µM (series often up to 46.2 µM), usual class: inhibitors; 15% of 420,000 active; AID 686978, 2013; note: nearly all actives have a fitted effect of over 55% in size
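Readout: luminescence from CellTiter-Glo after 30 min in the dark at RT. Cells: DT40 Tdp1-/- with stable hTDP1, 400/well. Exposure: compounds alone, ≥48 hr, 37 °C.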
HT1080 IDH1KD tx – qHTS for induction of synthetic lethality in tumor cells producing 2HG: qHTS for the HT-1080-IDH1KD cell line; 2% of 360,000 active; Potency, µM (highest dose often 46.1 µM), actives largely listed as cytotoxic; AID 686971, 2013; HT-1080 IDH1 knockdown viability, ATP luminescence, 48 h
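% activity derives from luminescence (CellTiter-Glo), normalised to DMSO and no-cell wells. HT-1080-IDH1KD cells, 750/well, had 48 h compound exposure at 37 °C.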
DT40 TDP1 CPT – qHTS for Inhibitors of human tyrosyl-DNA phosphodiesterase 1 (TDP1): qHTS in cells in presence of CPT; Potency, µM (titrated, usually from 46.2 µM), hits mostly inhibitors; chicken DT40 Tdp1-/-;hTDP1 cells + 20 nM CPT, ATP luminescence, 48 h; 12% of 420,000 active; note: nearly all actives have a fitted effect of over 55% in size
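Chicken DT40 Tdp1-/- cells stably complemented with human TDP1 were seeded at 400 cells/well in medium containing 20 nM camptothecin, exposed to pin-transferred compounds, and grown at 37 °C for at least 48 hr. Viability was read as ATP luminescence.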
ELG1 repair inh – qHTS screen for small molecules that inhibit ELG1-dependent DNA repair in human embryonic kidney (HEK293T) cells expressing luciferase-tagged ELG1 | HEK293T ELG1-luciferase reporter, luminescence, 16 h; DNA damage induced by 5-fluorouridine | Potency, µM (series often up to 46.1 µM), most hits filed as inhibitors | 2.3% of 330,000 active; note: nearly all actives have a fitted effect of over 55% in size
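Reporter activity after DNA damage by 5-fluorouridine is monitored. Compound-treated cells incubate 16 hr at 37 °C, then ONE-Glo is added for 30 min before luminescence reading.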
Hits are given with their value. Unless noted, calls come from the whole dose curve; as a rule, active = well fitted curve in the direction sought with a large enough effect; inconclusive = small, poorly fitted or top-dose-only effect, or another doubt; inactive = no such curve, though single readings can be large; an effect the other way counts as inactive or inconclusive.

How did O=C(Nc1ccc(Br)cc1Br)C1CC(=O)N(Cc2ccccc2)C1 (configuration not stated) do in these assays?
HT1080-NT tox: inactive; IL1B secr inh: -56; TDP1 cell noCPT: inactive; HT1080 IDH1KD tx: inactive; DT40 TDP1 CPT: inactive; ELG1 repair inh: inactive

How did C=CCNC(=O)CSCc1ccc(Br)cc1 do in these assays?
HT1080-NT tox: inactive; IL1B secr inh: inactive; TDP1 cell noCPT: inactive; HT1080 IDH1KD tx: inactive; DT40 TDP1 CPT: inactive; ELG1 repair inh: inactive

How did COC(=O)CC1c2ccccc2S(=O)(=O)N1Cc1ccccc1 (configuration not stated) do in these assays?
HT1080-NT tox: inactive; IL1B secr inh: inactive; TDP1 cell noCPT: inactive; HT1080 IDH1KD tx: inactive; DT40 TDP1 CPT: inactive; ELG1 repair inh: inactive

Results for CCN(CC)CCNC(C(=O)OCCC(C)C)c1ccccc1 (configuration not stated) ?
TDP1 cell noCPT: 5.3µM; DT40 TDP1 CPT: 9.4µM

How did CCCCCC[n+]1ccccc1/C=C/c1ccc(N(C)C)cc1 do in these assays?
HT1080-NT tox: 7.3µM; IL1B secr inh: inconclusive; TDP1 cell noCPT: 0.052µM; HT1080 IDH1KD tx: 1.2µM; DT40 TDP1 CPT: 0.058µM

How did CCCn1c(=N)n(CC(=O)c2ccc([N+](=O)[O-])cc2)c2ccccc21 do in these assays?
HT1080-NT tox: inactive; IL1B secr inh: -52.9; TDP1 cell noCPT: 23.1µM; HT1080 IDH1KD tx: inactive; DT40 TDP1 CPT: inconclusive; ELG1 repair inh: inactive

Results for CCn1cc(/C=C(\NC(=O)c2cc(OC)c(OC)c(OC)c2)C(=O)N2CCOCC2)c2ccccc21 ?
HT1080-NT tox: inactive; IL1B secr inh: inactive; TDP1 cell noCPT: inconclusive; HT1080 IDH1KD tx: inactive; DT40 TDP1 CPT: inactive

How did CN(CCCn1ccc(N)nc1=O)Cc1ccco1 do in these assays?
HT1080-NT tox: inactive; IL1B secr inh: inactive; TDP1 cell noCPT: inactive; HT1080 IDH1KD tx: inactive; DT40 TDP1 CPT: inactive

What do the screens show for `Oc1ccc(F)c(CN2CCN(c3ncc(Cc4ccccc4)cn3)CC2)c1`?
HT1080-NT tox: inconclusive; IL1B secr inh: inactive; TDP1 cell noCPT: 26µM; HT1080 IDH1KD tx: inconclusive; DT40 TDP1 CPT: inconclusive

Results for Cc1ccc(NC(=O)c2cc(C(C)(C)C)nn2Cc2ccccc2)cc1 ?
HT1080-NT tox: inconclusive; IL1B secr inh: -81; TDP1 cell noCPT: 29µM; HT1080 IDH1KD tx: inconclusive; DT40 TDP1 CPT: inconclusive; ELG1 repair inh: inconclusive

What do the screens show for `CC(=O)OCC(=O)C1(O)CCC2C3CCC4=CC(=O)CCC4(C)C3(Cl)C(O)CC21C` (configuration not stated)?
HT1080-NT tox: inactive; IL1B secr inh: inactive; TDP1 cell noCPT: inconclusive; HT1080 IDH1KD tx: inactive; DT40 TDP1 CPT: inconclusive

How did CCCCc1c(-c2cccc(Br)c2)ncn1CCc1ccccc1OC do in these assays?
HT1080-NT tox: 14.6µM; IL1B secr inh: -72.0; TDP1 cell noCPT: 5.8µM; HT1080 IDH1KD tx: inconclusive; DT40 TDP1 CPT: 5.8µM

How did O=C(c1cc(-c2ccc(Br)cc2)n[nH]1)N1CCN(S(=O)(=O)c2ccc(Br)cc2)CC1 do in these assays?
TDP1 cell noCPT: 16.4µM; DT40 TDP1 CPT: 14.6µM

How did Oc1c(C(c2ccco2)N2CCN(C(c3ccccc3)c3ccccc3)CC2)sc2ncnn12 (configuration not stated) do in these assays?
HT1080-NT tox: inactive; IL1B secr inh: -64; TDP1 cell noCPT: 21µM; HT1080 IDH1KD tx: inactive; DT40 TDP1 CPT: inconclusive; ELG1 repair inh: inconclusive
